Test results: PubChem BioAssay (NCI)
The panel holds about 83,000 compounds, 20% with a hit somewhere; the sample as a whole holds those more often.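 Testing used 96-well plates and a 48-hour single-concentration exposure. Example: -40 means 40% of the starting cells died.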 Unmarked numbers belong to inactive results. Calls of active or inactive are those of the source. The calls were made as follows: active = growth percent below 10; inactive = the rest.

System: KM12 colon
Experiment: NCI-60 one-dose screen, 48 h (100 = growth as untreated, 0 = no growth, -100 = all killed)
Settings: 10 µM unless noted

Row | SMILES | growth
1 | O=C(/C=C/c1cccc(F)c1)c1cccc(OCCCCOc2cccc(C(=O)/C=C/c3cccc(F)c3)c2)c1 | 110%
2 | O=S(=O)(NCCCNc1nccc(-c2[nH]c(-c3ccccc3)nc2-c2ccc(F)c(O)c2)n1)c1ccc(C(F)(F)F)cc1 | 36.6%
3 | O=C(CCCCCCNC(=O)C(O)(O)C(F)(F)F)Nc1ncc(-c2ccccc2)s1 | -28.7% (active)
4 | CN(C)c1ccc(/C=N/Nc2nc(N/N=C/c3ccc(N(C)C)cc3)nc(N3CCCCC3)n2)cc1 | 93%
5 | NC1[C@H]2CN(c3cnc(C(=O)Nc4cc(F)cc5cccnc45)cn3)C[C@@H]12 (some centres undefined) | 87.4%
6 | Clc1cccc(/C=N/Nc2nc(N/N=C/c3cccc(Cl)c3)nc(N3CCCCC3)n2)c1 | 91.1%
7 | CC(Nc1ncnc2ccc(-c3cnc4cnccn34)cc12)c1ccccc1 (centres undefined) | 41.6%
8 | CN1CCN(c2ccc(Nc3nc(NCCNC(=O)c4ccccc4)c4sccc4n3)cc2)CC1 | 59.6%
9 | O=C(CSc1nc2ccccc2c(=O)n1-c1ccccc1)N/N=C/c1ccc(Oc2ccc(Cl)cc2)cc1 | 83.7%
